# Bioassay records deposited in PubChem BioAssay by The Scripps Research Institute Molecular Screening Center.
# MITF inh: blocks human microphthalmia-associated transcription factor. hit rate 0.91% among 650,000. AID 1259374. O75030. AlphaScreen MITF homodimerization, bead proximity signal. inhibition, % at 2.6 µM; in the data active = inhibition above about 50%
# TEAD-YAP block: TEAD-YAP interaction inhibition; HEK-TIYL cells, TEAD-Gal4/YAP UAS-luciferase luminescence; inhibition, % at 9.12 µM; hit rate 1.4% among 640,000; AID 1259422; in the data active = inhibition above about 32%
# FBW7 activator: activators of human E3 ligase FBW7 | Q969H0 | AlphaScreen FBW7–phospho-cyclin E peptide binding, activator screen | normalized activity (activation), % at 26.1 µM | hit rate 0.13% among 650,000 | AID 1259310; in the data active = normalized activity above about 1.9%;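 note: purified mutant Fbw7 with reduced substrate affinity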
# GPR151 activ: activators of human GPR151. hit rate 1% among 650,000. activation, % at 11.2 µM. PathHunter beta-arrestin GPR151 cells, luminescence; in the data active = activation above about 4.9%
# Target sequence (Q8TDV0 whole entry, looked up): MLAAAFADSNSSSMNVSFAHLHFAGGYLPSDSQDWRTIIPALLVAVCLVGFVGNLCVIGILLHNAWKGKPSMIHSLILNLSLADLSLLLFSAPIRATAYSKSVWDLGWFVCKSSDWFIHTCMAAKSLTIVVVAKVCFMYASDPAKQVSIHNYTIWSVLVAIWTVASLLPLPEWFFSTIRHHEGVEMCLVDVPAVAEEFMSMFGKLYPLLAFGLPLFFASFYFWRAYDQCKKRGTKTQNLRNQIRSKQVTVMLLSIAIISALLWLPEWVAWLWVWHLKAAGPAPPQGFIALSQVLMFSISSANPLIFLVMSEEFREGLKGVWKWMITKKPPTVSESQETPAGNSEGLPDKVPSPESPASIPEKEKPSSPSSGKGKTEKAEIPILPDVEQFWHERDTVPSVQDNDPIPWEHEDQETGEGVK
# Numbers stand for hits; – = inactive. Rows were chosen to be rich in hits. Some 3.5% of all compounds tested hit in one or more screens of this group.
SMILES,MITF inh,TEAD-YAP block,FBW7 activator,GPR151 activ
NC(=O)c1ccsc1NC(=O)CSc1nnc(-c2ccccc2)n1-c1ccccc1,–,44.7,–,–
C=CCN1/C(=C/c2cc[n+](C)cc2)Sc2ccccc21,–,87,–,–
Cc1nnc(SCC(=O)N2CCCCC2)n(N)c1=O,–,–,–,–
O=C(O)/C=C\C(=O)Nc1ccc2cn[nH]c2c1,–,47,–,–
CC(=O)N(C1=C(N(C)C)C(=O)c2ccccc2C1=O)c1ccc(F)c(F)c1,–,99,–,–
COc1cc(C(=O)NN=C(C2CC2)C2CC2)cc(OC)c1OC,–,59,–,–
Cc1ccc(/C=N/NC(=O)c2cc(-c3ccccc3)n[nH]2)c(O)c1,–,–,–,–
Cc1cc(C)c(NS(=O)(=O)c2ccc3[nH]c(=O)oc3c2)c(C)c1,–,–,6.3,–
Cc1ccnc(NC(=O)/C=C/c2cccs2)c1,–,55.1,–,–
CCOC(=O)CN(C(=O)CCl)c1ccc(F)cc1,–,77,–,–
O=C(CCCCCn1c(=S)[nH]c2ccccc2c1=O)NCCc1ccc(Cl)cc1,–,–,–,–
CCN(CC)S(=O)(=O)c1ccc(NS(=O)(=O)c2ccc(OC)cc2)cc1,–,–,–,–
CCOc1cc(/C=N/NC(=O)Cn2c3ccccc3c(=O)c3ccccc32)ccc1O,–,58.7,–,–
N#Cc1c(NC(=O)c2cccc3ccccc23)sc2c1CCC2,–,58.1,–,–
Nc1nc(SCC(=O)NC2CCCCCCC2)n[nH]1,–,–,–,–
COc1ccc(-n2nc(C(=O)NCC(=O)N3CCC(Cc4ccccc4)CC3)c3ccccc3c2=O)cc1,–,33,–,–
COc1ccc2c(c1)nc(SCC(=O)C(C)(C)C)n2C,–,–,–,–
CCOC(=O)CN(Cc1ccccc1Cl)S(=O)(=O)c1ccc(Br)cc1,–,–,–,–
CC(C)C(=O)Nc1nc2ccc(F)cc2s1,–,–,–,–
Cc1ccc(S(=O)(=O)N=c2ccn(C(F)F)cc2)cc1,–,–,–,–
C/C=C/COC(=O)c1[nH]c2c(c1C)C(=O)CC(c1cccs1)C2 (stereo not drawn),–,42.5,–,–
Cc1cc(C)cc(Oc2nc3c(C)cccn3c(=O)c2/C=C(\C#N)C(=O)N2CCOCC2)c1,–,37,–,–
COc1cc(C(=O)O)c(-n2c(C)ccc2C)cc1OC,72,–,–,–
CN1CCN(Cc2cc(=O)oc3ccc4ccccc4c23)CC1,–,–,–,–
O=C(/C=C/c1ccccc1Cl)Nc1ccc(Cl)cc1,–,–,–,–
SMILES,MITF inh,TEAD-YAP block,FBW7 activator,GPR151 activ
CN(C)c1ccc(/C=C/c2ccc3ccccc3n2)cc1,–,93,–,–
COC(=O)CCNc1ncnc2scc(-c3ccc(C)cc3)c12,–,36,–,–
COC(=O)c1ccc(NC(=O)c2cc(-c3ccccc3)nc3ccc(C)cc23)cc1,–,–,–,–
Cc1cccc(NC(=O)c2ccc(N)cc2)n1,–,61.4,–,–
COC(=O)c1sccc1NC(=O)c1csc(C)c1-c1ccccc1,–,33,–,–
Cc1ccc(OCC(=O)c2cc(C)n(-c3ccccc3)c2C)c([N+](=O)[O-])n1,–,49.7,–,–
Cc1nnc(NC(=O)CN2C(=O)c3ccccc3C2=O)s1,–,–,–,–
COc1ccc(NC(=O)c2ccc(N3CC4CC(C3)c3cccc(=O)n3C4)c([N+](=O)[O-])c2)cc1OC (stereo not drawn),–,–,–,–
COC(=O)C(CCSC)NC(=O)CCCOc1ccc(Cl)cc1Cl (stereo not drawn),–,–,–,–
O=C(Nc1ccc(C(F)(F)F)cc1)c1ccc(Sc2ccccc2Cl)c([N+](=O)[O-])c1,–,–,–,–
CCc1ccccc1NS(=O)(=O)c1ccc2c(c1)OCCN2C,–,–,–,–
CCN(CC)S(=O)(=O)c1cccc(C(=O)Oc2cccc(NC(=O)c3ccc(OC)cc3)c2)c1,–,66,–,–
O=C(NCc1cccs1)C1CCN(C(=O)Nc2ccc(Cl)cc2)CC1,–,–,2.4,–
O=C(c1cnn2cccnc12)N1CCc2c(nc(N3CCCC3)[nH]c2=O)C1,–,–,–,–
Cc1ccc(NS(=O)(=O)c2cc(C(=O)O)cc(C)c2C)cc1,–,–,–,–
COc1ccc(Nc2c3c(nc4ccccc24)CCC3)cc1,–,–,–,–
CC1CC(=O)N(c2ccc(N3CCCCCC3)c([N+](=O)[O-])c2)C1=O (stereo not drawn),–,–,–,–
COC(=O)c1ccccc1NC(=O)C(C)N(c1cc(C)cc(C)c1)S(C)(=O)=O (stereo not drawn),–,–,–,–
Cc1cccc(C2=N/C(=C\c3ccc(OC(F)(F)F)cc3)C(=O)O2)c1,–,–,–,–
